Screening results: PubChem, The Scripps Research Institute Molecular Screening Center
PAFAH1B2 inh = blocks human PAF acetylhydrolase 1b catalytic subunit 2; recombinant PAFAH1B2, FP-rhodamine activity probe, fluorescence polarization; inhibition, % at 3.39 µM; 1.2% of 340,000 active;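 active = inhibition above the mean of all tested compounds plus 3 SD, cut at about 24% in these data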
pPAFAH FP inh = inhibitors of human plasma PAF acetylhydrolase (pPAFAH); recombinant pPAFAH, FP-rhodamine probe fluorescence polarization; inhibition, % at 3.39 µM; 1.5% of 330,000 active;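 active = inhibition above the mean inhibition across the screen plus 3 SD, cut at about 25% in these data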;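 note: inhibitors block binding of the rhodamine activity-based probe so polarization drops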
PAFAH2 inh = inhibitors of human PAFAH2 | inhibition, % at 3.39 µM | recombinant PAFAH2, FP-rhodamine activity probe, fluorescence polarization | AID 492956 | 0.99% of 340,000 active;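 active = inhibition above the mean over all tested compounds plus 3 SD, cut at about 30% in these data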;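 note: inhibitors block probe labeling of enzyme so polarization drops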
PP5 inh = blocks human protein phosphatase 5 activity | inhibition, % at 6.7 µM | purified PP5c, OMFP substrate fluorescence | 0.18% of 320,000 active;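 active = inhibition above the campaign's mean inhibition across all tested compounds plus 3 SD, cut at about 9.5% in these data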
PP1 counter = counter-screen for PP5 inhibitors: inhibitors of human PP1-alpha. inhibition, % at 6.7 µM. 0.9% of 320,000 active. AID 2235. purified PP1alpha, OMFP fluorescence;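 active = inhibition above the mean inhibition of all tested compounds plus 3 SD, computed separately for each screening campaign, cut at about 15% in these data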
Target sequence (P62136 whole entry, looked up): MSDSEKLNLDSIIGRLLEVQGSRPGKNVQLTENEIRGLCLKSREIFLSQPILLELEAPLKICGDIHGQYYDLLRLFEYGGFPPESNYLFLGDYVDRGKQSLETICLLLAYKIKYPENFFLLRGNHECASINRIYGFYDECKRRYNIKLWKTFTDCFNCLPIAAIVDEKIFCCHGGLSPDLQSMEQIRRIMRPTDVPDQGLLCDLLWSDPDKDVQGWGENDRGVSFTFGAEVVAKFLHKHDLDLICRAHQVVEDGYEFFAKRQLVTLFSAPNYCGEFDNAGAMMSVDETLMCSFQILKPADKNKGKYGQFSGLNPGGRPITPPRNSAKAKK
PAFAH1B3 inh = blocks human PAF acetylhydrolase 1B catalytic subunit 3; AID 492972; inhibition, % at 3.39 µM; 0.28% of 340,000 active; recombinant PAFAH1B3, FP-rhodamine probe, fluorescence polarization;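 active = inhibition above the screen-wide average of all tested compounds plus 3 SD, cut at about 25% in these data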
PAFAH2 confirm = PAFAH2 (human) inhibition, confirmed; shares compounds with PAFAH2 inh; 65% of 2,300 active; recombinant PAFAH2, FP-rhodamine activity probe, fluorescence polarization; inhibition, % at 3.39 µM;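 active = mean inhibition over three repeats above a set limit taken from the earlier primary screen, cut at about 30% in these data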;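 note: inhibitor blocks binding of rhodamine activity probe so polarization falls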
Each line names hits and unclear results; the compound was inactive in the other large screens (follow-up assays come after a bar, where shown). In the library only some 3.4% were active in any assay of this set; here they are far more common.

CC1CC1C(=O)OCC(=O)NCc1ccc(Cl)cc1 (stereo unspecified)	PAFAH2 inh 45.7 | PAFAH2 confirm inactive
CC1CCCC(NC(=O)COC(=O)c2n[nH]c3ccccc23)C1C (stereo unspecified)	PAFAH2 inh 79 (no result: PP5 inh, PP1 counter) | PAFAH2 confirm 72
Cc1cccc(C)c1-n1c(C)cc(/C=N/NC(=O)CSc2ncccn2)c1C	PAFAH2 inh 38.1 | PAFAH2 confirm inactive
COc1ccc(S(=O)(=O)Nc2c(C)cccc2C)cc1-n1cnnn1	none
O=C(COC(=O)c1ccco1)Nc1ccc(Br)cc1	PAFAH2 inh 77 | PAFAH2 confirm 69
Cc1cc(=O)[nH]c2ccc(S(=O)(=O)Nc3ccc(O)cc3)cc12	none
C/C(=C\c1ccccc1)CN1CCN(C(C)C)C(CCO)C1 (stereo unspecified)	none
CC1Cc2ccccc2N1S(=O)(=O)c1cccc(C(=O)OCC(=O)NCc2ccco2)c1 (stereo unspecified)	PAFAH2 inh 33 | PAFAH2 confirm inactive
Cc1cccc(-c2nnc(SC(C)C(=O)N3CCOCC3)o2)c1 (stereo unspecified)	none
COc1ccc(/C=N/Nc2cc(OC)ncn2)cc1	none
CCOc1cc(C(=O)OCC(=O)Nc2ccc(Cl)cn2)ccc1OCC(=O)N1CCOCC1	PAFAH2 inh 83.2 | PAFAH2 confirm 71.3
O=S(=O)(Nc1ccc(-c2csc(-c3ccccc3)n2)cc1)c1ccc(F)cc1	none
CCc1ccc(NC(=O)c2noc3c2CCC3)cc1	PAFAH2 inh 31 | PAFAH2 confirm inactive
CC1(C)CC(=NOC(=O)c2ccccc2)CC(C)(C)N1O	PAFAH2 inh 33 | PAFAH2 confirm 32
O=C(CSc1ccc(Cl)cc1)Nc1ccc(N2CCN(C(=O)c3ccc(Cl)cc3)CC2)cc1	none
COc1cc(/C=C/C(=O)OCC(=O)Nc2cc(S(=O)(=O)N(C)C)ccc2Cl)ccc1O	PAFAH2 inh 60 | PAFAH2 confirm 60
O=C(CC12CC3CC(CC(C3)C1)C2)NCC(=O)N1CCc2ccccc2C1	PAFAH2 inh 81 | PAFAH2 confirm 71
CCOc1ccc(NC(=O)COC(=O)c2cc(C)oc2C)cc1	PAFAH2 inh 57 (no result: PP5 inh, PP1 counter) | PAFAH2 confirm 53
Cc1ccc(C(=O)OCC(=O)NCc2ccco2)cc1C	PAFAH2 inh 59 | PAFAH2 confirm 34
O=C(COC(=O)c1ccco1)Nc1ccccc1	PAFAH2 inh 68 | PAFAH2 confirm 66
COc1cccc(/C=C2/C(=O)NN(c3ccccc3)C2=O)c1	none (no result: pPAFAH FP inh, PP5 inh, PP1 counter)
COC(=O)C1=C(C(=O)OC)C(C(=O)OC)C(C(=O)OC)C(C(=O)OC)(C(=O)OC)C(C(=O)OC)=C1C(=O)OC (stereo unspecified)	none (no result: pPAFAH FP inh, PP5 inh, PP1 counter)
CCOc1ccc(Cc2nnc(SCC(=O)c3ccc(OC)cc3)o2)cc1	none
CC(C)(C)SC(=O)CC1NS(=O)(=O)OCC1NC(=O)OCC(Cl)(Cl)Cl (stereo unspecified)	PAFAH2 inh 49 | PAFAH2 confirm 34
Oc1[nH]c2ccccc2c1C1=NCCCCC1	none
Cc1nn(C2CCS(=O)(=O)C2)c(Cl)c1/C=C/C(=O)OCC(=O)Nc1ccccc1[N+](=O)[O-] (stereo unspecified)	PAFAH2 inh 75 | PAFAH2 confirm 74
O=C(Nc1cccc(-c2csc(Nc3cccc(C(F)(F)F)c3)n2)c1)c1cc([N+](=O)[O-])cc(C(F)(F)F)c1	PAFAH2 inh 30 | PAFAH2 confirm inactive
Cc1nc(-c2cccs2)ccc1C(=O)O	none
O=C1N=C(N2CCOCC2)S/C1=C/c1cc2c(cc1[N+](=O)[O-])OCO2	none
COc1ccc(S(=O)(=O)NCCc2c(C)nn(C)c2Oc2ccccc2)cc1	none
Cc1nc2oc3c(NCC4CCCO4)ncnc3c2c2c1COC(C)(C)C2 (stereo unspecified)	none
Cc1ccc(S(=O)(=O)NC(Cc2ccccc2)C(=O)NN)cc1 (stereo unspecified)	none
O=C(NC(=S)NNC(=O)c1ccccc1O)c1cccc([N+](=O)[O-])c1	PAFAH2 inh 42 | PAFAH2 confirm inactive
O=C(CCS(=O)(=O)c1ccc(F)cc1)N1CCN(c2ccccc2)CC1	PAFAH2 inh 32 | PAFAH2 confirm inactive
Cc1cc(C(=O)OCC(=O)Nc2cccc([N+](=O)[O-])c2)c(C)o1	PAFAH2 inh 75 (no result: PP5 inh, PP1 counter) | PAFAH2 confirm 78
COC(=O)C(CC(=O)c1cccc(OC)c1)c1ccc(F)cc1 (stereo unspecified)	none
